A selection: hits, their analogues and other compounds. The true share with any hit is near 3.5%.
BH1578 lux ind: quorum light induction in luxS cqsA deficient V. cholerae. V. cholerae BH1578 lux reporter, luminescence, 6 h. activation, % at 18.7 µM. hit rate 0.16% among 350,000; in the data active = activation mostly above about 9.7%, no sharp cut-off; inconclusive = no clear call, values can overlap the other calls; inactive = mostly below about 3.7%
Anthrax LF prot: inhibitors of Bacillus anthracis lethal factor protease. P15917. multiplex microsphere protease cleavage assay, LF. inhibition, % at 10 µM. hit rate 0.12% among 360,000. AID 588501; note: plate controls were buffer without enzyme for full effect and enzyme alone for no effect
Target sequence (P15917 whole entry, looked up): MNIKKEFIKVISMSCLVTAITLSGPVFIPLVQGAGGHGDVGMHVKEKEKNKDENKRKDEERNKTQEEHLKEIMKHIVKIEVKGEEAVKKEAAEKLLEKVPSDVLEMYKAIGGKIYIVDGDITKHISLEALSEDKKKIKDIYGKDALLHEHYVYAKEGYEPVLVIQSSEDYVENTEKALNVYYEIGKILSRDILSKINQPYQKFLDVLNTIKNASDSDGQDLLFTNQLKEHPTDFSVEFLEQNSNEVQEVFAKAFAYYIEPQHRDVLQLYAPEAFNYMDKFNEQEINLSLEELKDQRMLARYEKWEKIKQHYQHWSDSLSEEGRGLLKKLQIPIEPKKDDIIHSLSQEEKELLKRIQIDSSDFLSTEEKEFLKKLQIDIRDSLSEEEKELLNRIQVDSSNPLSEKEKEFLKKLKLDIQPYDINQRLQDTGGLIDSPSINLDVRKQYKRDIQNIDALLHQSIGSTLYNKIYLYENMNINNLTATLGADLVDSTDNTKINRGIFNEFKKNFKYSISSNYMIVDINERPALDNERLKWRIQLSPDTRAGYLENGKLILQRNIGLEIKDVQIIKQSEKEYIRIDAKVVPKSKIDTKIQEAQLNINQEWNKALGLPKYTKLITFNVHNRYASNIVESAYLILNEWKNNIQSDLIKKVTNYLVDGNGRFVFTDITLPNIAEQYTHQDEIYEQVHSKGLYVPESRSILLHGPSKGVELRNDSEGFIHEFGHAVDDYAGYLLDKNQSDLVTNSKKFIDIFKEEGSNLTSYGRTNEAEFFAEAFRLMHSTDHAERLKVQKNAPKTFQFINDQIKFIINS
Autofluor counter: flagged as autofluorescent in microsphere protease counterscreen; compound autofluorescence counterscreen, microsphere flow cytometry; active compounds read high; fluorescence intensity (test concentration not listed); hit rate 3.1% among 360,000; in the data active = fluorescence intensity above about 16000; inconclusive = no clear call, values can overlap the other calls
BoNT-A LC inh2: inhibitors of Botulinum neurotoxin A light chain protease. hit rate 0.17% among 360,000. inhibition, % at 10 µM. AID 588499. multiplex microsphere protease substrate cleavage, flow cytometry; note: plate controls were buffer without enzyme for full effect and enzyme alone for no effect
BoNT-F LC inh: blocks Botulinum neurotoxin F light chain protease | AID 588497 | hit rate 0.22% among 360,000 | Multiplex microsphere protease cleavage assay, flow cytometry | inhibition, % at 10 µM; in the data active = inhibition above about 35%, passing the limit was not always enough; inconclusive = no clear call, values can overlap the other calls; note: plate controls were buffer without enzyme for full effect and enzyme alone for no effect
* hit, by the source's call; i = inactive; ? = inconclusive; · = no result shown. Cut-off read from the data, not from the text of the source, unless noted: active = inhibition above about 30%; inconclusive = no clear call, values can overlap the other calls; inactive = below that.

SMILES	BH1578 lux ind	Anthrax LF prot	Autofluor counter	BoNT-A LC inh2	BoNT-F LC inh
Cc1ccc(/C=C2/CCc3c([nH]c4ccccc34)C2=O)cc1	1	1	23420*	0	3
CCn1c(SCC(=O)Nc2nc3ccc(OC)cc3s2)nc2c1c(=O)n(C)c(=O)n2C	i	-5	21795*	5	4
Cc1ccc(NC(=O)CC2SCCNC2=O)cc1Cl (stereo unspecified)	-1	-4	23686*	?	-3
CN(Cc1ccccc1)C(=O)CC(=O)N(C)Cc1ccccc1	-4	-6	3631	0	-33
COc1cccc(C(=O)c2c(-c3ccccc3)ncc3cc(OC)c(OC)cc23)c1	-1	-4	3998	0	-1
COc1ccc(CCC(=O)O)cc1OC	0	-4	4472	0	-8
Cc1ccc(CNC(=O)C2CCCN(Cc3cnn(-c4ccccc4)c3-n3cccc3)C2)cc1 (stereo unspecified)	i	-4	21776*	?	-3
Cc1cc2n(n1)SC(Nc1ccc(F)cc1)N2 (stereo unspecified)	0	·	·	·	·
CCCCOc1ccc(C(O)(CCC)CCN2CCOCC2)cc1 (stereo unspecified)	i	1	2014	1	-4
O=C1CSC(c2ccccn2)N1c1ccccc1 (stereo unspecified)	i	0	21482*	2	6
O=C(Nc1cnc2sccn2c1=O)c1ccc(Cl)cc1Cl	-2	0	22211*	0	2
CC(/C=N/NC(=O)Cc1cccs1)=C\c1ccco1	i	0	21994*	?	1
O=S(=O)(c1ccc(Cl)c(Cl)c1)N1CCc2nc3ccccc3n2CC1	i	6	17740*	0	-4
COc1ccc(-n2c(SCC(=O)NC3CCCCC3)nc3ccsc3c2=O)cc1	i	0	21037*	?	0
COC(=O)Cc1ccc(NC(=S)Nc2ccccn2)cc1	0	-7	4718	-1	-2
COc1cccc(CN(C)C(=O)CSc2nc3ccccc3[nH]2)c1OC	0	0	4530	-1	0
Cc1ccc(-n2c(=O)c(C#N)cc3c(=O)n4cccc(C)c4nc32)cc1	i	0	20956*	?	-7
Cc1c(N=C2N=C(NC(=O)c3ccc(F)cc3)c3ccccc32)c(=O)n(-c2ccccc2)n1C	-1	9	5549	11	5
CCCCOC(=O)C1=C(C)Nc2ncnn2C1c1ccc(OC)c(OC)c1OC (stereo unspecified)	i	-2	23980*	-2	-3
COc1ccc(CC(=O)NCCN2CCOCC2)cc1	-1	4	2882	0	7
C=CCn1c(SCC(=O)NCC2CCCO2)nc2scc(-c3ccc(OC)cc3)c2c1=O (stereo unspecified)	0	0	5459	2	1
COc1ccc(/C=N/N2CCN(Cc3ccc(C)cc3)CC2)cc1Br	i	-6	4367	-3	43*
CC(C(=O)O)n1cc(Cl)cn1 (stereo unspecified)	0	-3	4632	0	-3
COc1ccc(OC)c(/C=N/NC(=O)CCc2c(C)n[nH]c2C)c1	-1	12	3807	6	40*
CCOc1ccc(OCCSc2nc3ccccc3[nH]2)cc1	i	0	10751	0	3
SMILES	BH1578 lux ind	Anthrax LF prot	Autofluor counter	BoNT-A LC inh2	BoNT-F LC inh
CCN(CC1CCCO1)C(=O)CCc1nnc(CCc2ccc(OC)cc2)o1 (stereo unspecified)	i	-3	4550	-1	-8
Cc1cc(C)c(S(C)(=O)=O)c(Oc2cccc(Cl)c2)n1	0	0	2869	0	-2
O=C(c1ccccc1-c1nc(-c2ccccc2)no1)N1CCOCC1	2	-4	18009*	4	4
Clc1ccc(CSc2ccc(-c3ccccn3)nn2)cc1	i	-3	4754	-2	-4
COc1cccc(OCCn2ccnc2)c1	i	-3	23533*	0	0
O=C(NCCC1=CCCCC1)C1CCN(S(=O)(=O)N2CCOCC2)CC1	-1	-2	20881*	-2	-4
CCOc1ccc(NC(=O)CN2C(=O)NC3(CCCCCC3)C2=O)cc1	0	-4	6643	-5	-15
CN(CC(=O)Nc1ccccc1Br)C(=O)Cn1[nH]c(=O)c2ccccc2c1=O	-3	10	6467	-2	6
COc1cc(CNn2nnnc2N)cc(Br)c1OCc1c(Cl)cccc1Cl	i	-1	23392*	?	-6
COc1cc(NC(=O)CCC(=O)O)nc(OC)n1	i	-6	10801	0	-2
COc1ccc(NC(=O)c2c(C(F)(F)F)nn(C)c2Cl)cc1	i	-2	3507	0	0
Cc1cccc(OCc2nnc(SCC(=O)N3CCc4ccccc43)n2C)c1	0	-2	24057*	-3	-1

Screening results from PubChem BioAssay.
